The list is not random: actives were taken first. Their share in the collection is about 8.9%.
NPSR antagonist – antagonists of human neuropeptide S receptor cAMP signaling. Q6W5P4. Potency, µM (titrated, usually from 38.3 µM), for the others: at the highest dose activity change, negative = inhibition, usual class: inhibitors. hit rate 1% among 220,000. CHO-NPSR cells, cAMP TR-FRET, antagonist mode; note: potency is the fitted concentration of half-maximal effect; nearly all actives have a fitted effect of over 50% in size
HPGD block – blocks human HPGD enzyme activity | P15428 | purified HPGD, NADH fluorescence kinetic, PGE2 substrate | Potency, µM, inactives show at the highest dose activity change, negative = inhibition, most hits filed as inhibitors | hit rate 4.3% among 150,000 | AID 894; active = well fitted inhibition curve with a large enough effect, not every such curve was filed as active; inconclusive = small, poorly fitted or top-dose-only effect, or another doubt; inactive = no such curve, though single readings can be large or run the other way; note: potency is the fitted concentration of half-maximal effect
Target sequence (P15428 whole entry, looked up): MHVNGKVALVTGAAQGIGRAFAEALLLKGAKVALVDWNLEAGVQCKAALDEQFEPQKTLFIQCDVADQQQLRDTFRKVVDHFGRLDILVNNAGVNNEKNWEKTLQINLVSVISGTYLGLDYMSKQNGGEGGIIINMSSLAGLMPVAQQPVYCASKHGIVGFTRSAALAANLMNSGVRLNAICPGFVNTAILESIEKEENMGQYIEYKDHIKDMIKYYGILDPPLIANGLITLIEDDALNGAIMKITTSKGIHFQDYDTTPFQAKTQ
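20 nM HPGD preincubated 15 min at room temperature with compound in 50 mM Tris-HCl pH 8, 0.01% Tween 20. Started with 1 mM NAD+ and 30 uM prostaglandin E2; NADH fluorescence (360/450 nm) read 5 times over 30-s intervals, last minus first.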
12-hLO inh – inhibitors of human 12-lipoxygenase (ALOX12). P18054. purified 12-hLO, xylenol orange hydroperoxide absorbance. Potency, µM (titrated, usually from 57.1 µM), for the others: top-dose activity change, negative = inhibition, most hits filed as inhibitors. hit rate 0.12% among 150,000. AID 1452; note: potency is the fitted concentration of half-maximal effect; nearly all actives have a fitted effect of over 55% in size
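Xylenol orange chromogenic assay: hydroperoxide from 12hLO oxidises Fe(II), giving red-shifted Fe(III)-XO absorbance. Conditions: 150 nM enzyme, 40 uM arachidonic acid, 25 mM Hepes pH 7.0, 0.01% Triton X-100, 30 min, room temperature.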
IMPase cell inh – cell-permeable inhibitors of inositol monophosphatase (IMPase); P97697; inhibition (IP1 accumulation), % at 46.1 µM; 120,000 tested, under 10 active; CHO-M1 cells, IP1 accumulation, HTRF TR-FRET ratio; active = well fitted curve in the direction sought with a large enough effect in the signal ratio, not every such curve was filed as active; inconclusive = small, poorly fitted or top-dose-only effect, or a change in a side signal; inactive = no such curve, though single readings can be large or run the other way; the % refers to the signal ratio;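 note: cells stimulated with carbachol in lithium chloride buffer; plate controls were DMSO basal wells for no effect and reference inhibitor wells for full effect; higher means more IMPase inhibition seen as more IP1 and lower FRET ratio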
Target sequence (P97697 whole entry, looked up): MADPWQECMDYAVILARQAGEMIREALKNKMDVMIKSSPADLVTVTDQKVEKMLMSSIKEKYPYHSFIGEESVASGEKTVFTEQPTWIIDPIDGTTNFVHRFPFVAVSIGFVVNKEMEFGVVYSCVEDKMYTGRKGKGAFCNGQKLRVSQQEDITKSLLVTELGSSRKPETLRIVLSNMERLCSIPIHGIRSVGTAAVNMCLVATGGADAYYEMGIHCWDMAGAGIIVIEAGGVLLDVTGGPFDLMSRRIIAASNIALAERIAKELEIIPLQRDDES
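CHO-M1 cells (CHO stably expressing M1 receptor), compound up to 46 uM final, stimulated with carbachol (50 uM as added) in buffer with 50mM LiCl, pH 7.4, 30 min at 37C. Cytosolic IP1 read by TR-FRET; AC50 from Hill fits.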
IMPase Li cell – membrane-permeable IMPase blocker, potentiated with lithium | CHO-M1 cells, IP1 TR-FRET (IP-One), carbachol + lithium | hit rate 0.35% among 210,000 | Potency, µM (titrated, usually from 59.4 µM), inactives show at the top dose activity, negative = IMPase inhibition, hits mostly inhibitors | AID 1457;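 note: IP1 builds up when IMPase is blocked and the TR-FRET signal falls; potency is the fitted concentration of half-maximal effect; plate controls were basal vehicle for no effect and high inhibitor control for full effect; nearly all actives have a fitted effect of over 50% in size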
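Readout is a homogeneous TR-FRET IP1 immunoassay (Ex 320, Em 665 and 620), where raised cytosolic IP1 lowers signal. Cells were CHO-M1 treated 30 min at 37C with test compounds plus a little lithium; AC50 values came from Hill-equation fitting.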
ALDH1A1 inh – blocks purified human ALDH1A1 activity; Potency, µM (top dose mostly 75.3 µM), for the others: at the top dose activity, negative = inhibition, most hits filed as inhibitors; hit rate 7.3% among 220,000; Purified ALDH1A1, NADH fluorescence, propionaldehyde substrate; AID 1030; active = well fitted inhibition curve with a large enough effect, not every such curve was filed as active; inconclusive = small, poorly fitted or top-dose-only effect, or another doubt; inactive = no such curve, though single readings can be large or run the other way;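 note: potency is the fitted concentration of half-maximal effect; plate controls were no enzyme wells and a reference inhibitor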
Numbers without * were called inactive; ? = inconclusive; . = not tested or not shown; [ ] = another dose, or the depositor's remark. Unless noted, calls come from the whole dose curve; as a rule, active = well fitted curve in the direction sought with a large enough effect; inconclusive = small, poorly fitted or top-dose-only effect, or another doubt; inactive = no such curve, though single readings can be large; an effect the other way counts as inactive or inconclusive. Unless noted, % is set by controls: 0 for no effect and ±100 for the full control effect.

SMILES	NPSR antagonist	HPGD block	12-hLO inh	IMPase cell inh	IMPase Li cell	ALDH1A1 inh
C=CCn1c2ccccc2c2nnc(SCC(=O)NC(C(=O)OC)C(C)C)nc21 (centres undefined)	-12.1%[46.1 µM]	20µM*	-2.4%	3.8	21.7%[38.3 µM]	20µM*
COc1cccc(C(=O)NCCC2=CCCCC2)c1	-1.6%[46.1 µM]	14.1µM*	8.5%	2.6	30.7%[38.3 µM]	?
CCNc1ncc2nc(-c3cc(F)cc(F)c3)c(=O)n(Cc3ccc(F)cc3)c2n1	.	.	.	.	-14.8%	-14.2%
Cc1nn(C)c(C)c1/C=C(/C(=O)C(C)C)n1cncn1	32.1%	.	.	.	.	.
CC1(C)CC(=O)C2=C(C1)OC(N)=C(C#N)C21CCN(C(=O)OCc2ccccc2)CC1	?	-27.3%	-20.5%	20.1	27.7%[38.3 µM]	10µM*
Cc1ccc(Cn2c(SCC(=O)N3CC(=O)Nc4ccccc43)nc3ccccc3c2=O)cc1	?	.	-1.1%	-1.5	.	?
Cc1cnc(CNc2nc(-c3ccccc3Cl)nc3ccccc23)cn1	.	.	.	.	-8.9%	14.1µM*
Cc1nc(SCC(=O)c2ccccc2)c(C#N)c(-c2ccco2)c1C(=O)NCc1ccco1	?	-21.5%	-5.7%	5.3	14.7%[38.3 µM]	10µM*
O=C(Cc1ccc(Cl)cc1)NN1C(=O)c2ccccc2C1=O	8.2%	-0.4%	-2.9%	.	3.5%	14.4%
Cc1ccccc1S(=O)(=O)N(CC(O)CN1C(=O)NC(C)(C)C1=O)c1ccccc1 (centres undefined)	18.5%	.	.	.	.	.
Cc1cc2cc(CNC(=O)c3ccc(S(=O)(=O)N4CCCCC4)cc3)ccc2n1C	-7.1%[46.1 µM]	-14.1%	1.1%	?	?	?
COCCNC(=O)CSc1nnc2c(Cl)cc(Cl)cn12	-9.3%[46.1 µM]	.	-3.7%	?	.	-16.5%
O=c1[nH]n2c(=O)c3c([nH]c2c1N=Nc1cccc(Cl)c1)CCCC3	10µM*	15.8µM*	3.3%	15.8	20.0%	-1.8%
CNC(=O)c1ccc2c(c1)N=C(C)c1cc(C)ccc1S2	.	.	.	-0.6	.	.
COc1cccc(-n2c(N)c(-c3nc4ccccc4[nH]3)sc2=S)c1	-29.5%	.	.	.	2.1%	28.2µM*
COc1ccc(N(C)S(=O)(=O)c2cccc3cccnc23)c(OC)c1	-3.8%[46.1 µM]	2.8%	-3.6%	-2.9	-5.8%[38.3 µM]	8.4%
CC1CCC(C(C)C)C(OC(=O)C2=C3c4ccccc4S(=O)(=O)N3CC2)C1 (centres undefined)	10µM*	?	0.2%	0.4	8.3%	?
O=c1oc2ccccc2c(NCc2ccccc2)c1[N+](=O)[O-]	7.6%	25.1µM*	-3.7%	.	-6.2%	11.2µM*
Cc1nn(Cc2ccc(Cl)cc2)c(C)c1N	-4.4%[46.1 µM]	-5.8%	-0.5%	-0.6[0.0738 µM]	0.9%	8.1%
CCN(CC)c1ccc(-n2cc3c(=O)n(C)c(=O)n(C)c3c2)cc1	-8.2%[46.1 µM]	?	-3.8%	-15.5	?	?
CCOC(=O)c1c(/N=C/C2=C(O)CC(C)(C)CC2=O)sc(C)c1C	-1.8%	-5.0%	0.7%	.	-2.3%	7.08µM*
CC(NC(=O)c1ccc(Cn2cc([N+](=O)[O-])cn2)o1)c1ccccc1 (centres undefined)	-2.7%[46.1 µM]	-6.1%	-0.7%	-17.9	-9.0%[38.3 µM]	?
Cc1ccc(S(=O)(=O)N2CCC(C(=O)N[C@H](C(=O)NCc3ccco3)C(C)C)CC2)cc1	-6.8%[46.1 µM]	-3.2%	-4.4%	?	-8.5%[38.3 µM]	5.4%
COCCNC(=O)CSc1nc(-c2ccccc2)cs1	5.0%[46.1 µM]	31.6µM*	-2.9%	?	-3.8%[38.3 µM]	0.4%
CNC(=O)c1[nH]cnc1C(=O)Nc1cccc(OC)c1	8.9%[46.1 µM]	-12.8%	0.5%	5.5	15.4%[38.3 µM]	28.2µM*
